For experiment [1], the target named is Glycogen synthase kinase-3 beta (Homo sapiens) (UniProt P49841). As to conditions: at 1 µM.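 Further: reported values are mean percent inhibition of GSK3B.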
Experiment [2] has as its target Homeodomain-interacting protein kinase 1 (Homo sapiens) (UniProt Q86Z02). The note with it: at 0.1 µM.
The target is the same in experiment [3]. As to conditions: at 1 µM.
Experiment [4] has as its target T1, Homeodomain-interacting protein kinase 4 (Homo sapiens) (UniProt Q8NE63).
T1 sequence (whole entry): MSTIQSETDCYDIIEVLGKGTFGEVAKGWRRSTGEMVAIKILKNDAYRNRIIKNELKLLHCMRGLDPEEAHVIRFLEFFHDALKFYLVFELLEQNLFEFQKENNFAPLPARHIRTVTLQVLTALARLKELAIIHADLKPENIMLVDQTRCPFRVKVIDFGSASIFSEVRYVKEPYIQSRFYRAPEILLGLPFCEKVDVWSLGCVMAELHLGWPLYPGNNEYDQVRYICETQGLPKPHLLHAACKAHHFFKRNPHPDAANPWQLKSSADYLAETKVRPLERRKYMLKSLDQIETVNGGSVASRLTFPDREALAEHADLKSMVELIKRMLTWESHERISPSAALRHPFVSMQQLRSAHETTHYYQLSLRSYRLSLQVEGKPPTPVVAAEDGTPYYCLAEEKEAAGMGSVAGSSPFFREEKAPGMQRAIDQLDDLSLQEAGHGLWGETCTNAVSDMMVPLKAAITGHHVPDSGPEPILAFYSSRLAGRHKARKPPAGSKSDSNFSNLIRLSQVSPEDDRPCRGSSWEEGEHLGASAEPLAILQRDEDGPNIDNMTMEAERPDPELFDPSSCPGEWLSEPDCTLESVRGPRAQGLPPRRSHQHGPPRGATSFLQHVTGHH
As to conditions: at 0.1 µM.

In experiment [5] the target is T1, Homeodomain-interacting protein kinase 4 (Homo sapiens). As to conditions: at 1 µM.
The target of experiment [6] is Mitogen-activated protein kinase 9 (Homo sapiens) (UniProt P45984). As to conditions: at 0.1 µM.
Sequence of Mitogen-activated protein kinase 9 (Homo sapiens) (P45984 whole entry, looked up): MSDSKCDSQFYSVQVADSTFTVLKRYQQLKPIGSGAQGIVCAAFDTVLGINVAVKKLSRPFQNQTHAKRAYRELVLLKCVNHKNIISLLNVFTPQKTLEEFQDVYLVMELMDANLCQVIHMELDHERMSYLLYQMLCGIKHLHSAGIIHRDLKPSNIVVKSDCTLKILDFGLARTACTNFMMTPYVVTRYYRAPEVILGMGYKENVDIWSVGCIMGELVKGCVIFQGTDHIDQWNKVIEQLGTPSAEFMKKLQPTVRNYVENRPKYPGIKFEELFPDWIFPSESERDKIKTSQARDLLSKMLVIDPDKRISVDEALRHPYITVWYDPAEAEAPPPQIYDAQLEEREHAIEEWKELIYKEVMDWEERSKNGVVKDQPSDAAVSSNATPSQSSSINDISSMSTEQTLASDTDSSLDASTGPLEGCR
For experiment [7] the target is unchanged. The note with it: at 1 µM.
For experiment [8], the target named is Mitogen-activated protein kinase 1 (Homo sapiens) (UniProt P28482). The note with it: at 0.1 µM.
Sequence of Mitogen-activated protein kinase 1 (Homo sapiens) (P28482 whole entry): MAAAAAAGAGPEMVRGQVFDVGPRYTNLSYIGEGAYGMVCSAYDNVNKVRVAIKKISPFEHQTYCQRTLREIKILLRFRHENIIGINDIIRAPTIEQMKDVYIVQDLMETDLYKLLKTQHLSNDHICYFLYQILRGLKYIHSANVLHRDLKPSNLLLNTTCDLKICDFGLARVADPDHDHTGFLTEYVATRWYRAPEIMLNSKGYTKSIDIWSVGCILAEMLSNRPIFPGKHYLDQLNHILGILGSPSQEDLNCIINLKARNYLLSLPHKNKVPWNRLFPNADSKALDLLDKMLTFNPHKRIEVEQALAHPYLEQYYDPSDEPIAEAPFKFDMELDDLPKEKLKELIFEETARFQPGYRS
Experiment [9] has the same target. As to conditions: at 1 µM.
The target of experiment [10] is Mitogen-activated protein kinase 3 (Homo sapiens) (UniProt P27361). The note with it: at 0.1 µM.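 Further: each value is a mean inhibition figure.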
Sequence of Mitogen-activated protein kinase 3 (Homo sapiens) (P27361 whole entry): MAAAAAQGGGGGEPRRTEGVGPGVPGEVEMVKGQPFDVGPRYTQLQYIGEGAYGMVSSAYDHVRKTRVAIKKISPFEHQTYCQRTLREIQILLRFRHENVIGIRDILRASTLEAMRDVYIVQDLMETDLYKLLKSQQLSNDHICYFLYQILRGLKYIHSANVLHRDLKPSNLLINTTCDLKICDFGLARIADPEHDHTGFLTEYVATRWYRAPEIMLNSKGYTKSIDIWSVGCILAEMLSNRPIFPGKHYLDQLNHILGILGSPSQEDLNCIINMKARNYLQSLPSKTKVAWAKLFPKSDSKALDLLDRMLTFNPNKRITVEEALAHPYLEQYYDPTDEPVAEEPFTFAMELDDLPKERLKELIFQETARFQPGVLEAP

Sequence of Glycogen synthase kinase-3 beta (Homo sapiens) (P49841 whole entry, looked up): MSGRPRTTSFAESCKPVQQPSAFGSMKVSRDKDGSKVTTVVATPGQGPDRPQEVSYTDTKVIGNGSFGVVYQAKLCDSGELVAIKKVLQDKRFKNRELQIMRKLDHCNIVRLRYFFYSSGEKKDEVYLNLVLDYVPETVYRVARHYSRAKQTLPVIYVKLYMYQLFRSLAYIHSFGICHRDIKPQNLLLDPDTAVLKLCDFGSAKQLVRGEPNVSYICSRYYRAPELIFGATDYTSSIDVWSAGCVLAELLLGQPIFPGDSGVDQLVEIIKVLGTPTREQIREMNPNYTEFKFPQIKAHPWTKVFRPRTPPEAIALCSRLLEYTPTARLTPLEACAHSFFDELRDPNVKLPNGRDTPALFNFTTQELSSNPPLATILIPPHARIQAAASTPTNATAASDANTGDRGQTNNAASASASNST
Sequence of Homeodomain-interacting protein kinase 1 (Homo sapiens) (Q86Z02 whole entry, looked up): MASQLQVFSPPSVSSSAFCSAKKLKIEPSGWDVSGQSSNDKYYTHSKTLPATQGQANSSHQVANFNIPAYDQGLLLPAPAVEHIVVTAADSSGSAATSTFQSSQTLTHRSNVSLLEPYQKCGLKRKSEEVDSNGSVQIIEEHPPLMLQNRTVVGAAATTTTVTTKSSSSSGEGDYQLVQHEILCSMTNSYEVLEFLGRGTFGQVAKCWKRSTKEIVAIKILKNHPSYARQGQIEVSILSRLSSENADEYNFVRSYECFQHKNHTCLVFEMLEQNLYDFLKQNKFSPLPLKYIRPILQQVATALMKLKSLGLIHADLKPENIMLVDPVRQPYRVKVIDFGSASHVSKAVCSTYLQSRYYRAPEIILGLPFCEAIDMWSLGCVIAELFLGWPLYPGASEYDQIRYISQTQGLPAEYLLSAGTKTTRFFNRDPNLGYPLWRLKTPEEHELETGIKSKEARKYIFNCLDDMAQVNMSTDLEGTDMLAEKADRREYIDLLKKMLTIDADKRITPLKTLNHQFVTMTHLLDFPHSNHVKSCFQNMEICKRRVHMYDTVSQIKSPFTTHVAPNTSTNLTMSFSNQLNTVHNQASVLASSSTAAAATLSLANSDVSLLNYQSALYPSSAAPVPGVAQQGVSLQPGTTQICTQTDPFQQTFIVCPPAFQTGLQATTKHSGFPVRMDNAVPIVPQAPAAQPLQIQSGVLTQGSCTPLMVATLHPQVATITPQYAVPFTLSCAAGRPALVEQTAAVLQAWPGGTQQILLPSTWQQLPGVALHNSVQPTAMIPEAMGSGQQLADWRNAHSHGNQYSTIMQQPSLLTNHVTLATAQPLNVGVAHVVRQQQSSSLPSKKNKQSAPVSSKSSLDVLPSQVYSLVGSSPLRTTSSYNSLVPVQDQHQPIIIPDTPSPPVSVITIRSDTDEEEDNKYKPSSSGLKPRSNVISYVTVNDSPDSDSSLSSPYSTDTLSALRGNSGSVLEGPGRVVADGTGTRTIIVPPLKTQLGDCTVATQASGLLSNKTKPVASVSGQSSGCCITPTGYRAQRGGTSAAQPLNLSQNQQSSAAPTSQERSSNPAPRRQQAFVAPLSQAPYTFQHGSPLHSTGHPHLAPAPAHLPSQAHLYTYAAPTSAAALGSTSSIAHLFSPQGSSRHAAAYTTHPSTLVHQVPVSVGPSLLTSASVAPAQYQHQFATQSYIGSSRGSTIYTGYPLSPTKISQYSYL

With `Nc1nccc(C#Cc2cncnc2Nc2ccc(OCc3cccc(F)c3)c(Cl)c2)n1`, the inhibition was 10.5% in experiment [1]; -0.05% in [2]; 6.94% in [3]; 4.23% in [4]; 8.43% in [5]; 3.97% in experiment [6]. For the same compound, the inhibition was 4.23% in experiment [7], 3.54% in experiment [8], 4.87% in experiment [9] and 1.83% in experiment [10].
On to `Nc1nccc(-c2c(-c3ccc(F)cc3)ncn2CCCN2CCOCC2)n1`, for which the inhibition in [1] was 4.68%; in experiment [2], 0.97%; in experiment [3], -1.48%; in experiment [4] it was 0.18%; in experiment [5], -0.66%; in [6], 4.45%. The inhibition turned out to be 15.8% in [7], 6.64% in experiment [8], 4.64% in experiment [9] and 3.65% in [10].
For the compound `O=C1Nc2ccc(-c3cccnc3)cc2C1=Cc1cc(Br)c(O)c(Br)c1`, the inhibition is 21.4% in experiment [1]; 2.42% in experiment [2]; 22.4% in experiment [3]; 2.35% in experiment [4]; 13.8% in experiment [5]; 1.52% in experiment [6]. Besides, the inhibition was 3.04% in experiment [7], 6.12% in experiment [8], 3.37% in experiment [9] and 4.06% in [10].
Take `Cc1ccc(C(=O)NC2CC2)cc1-c1ccc2[nH]ncc2c1`: the inhibition in experiment [1] is 1.14%; in experiment [2], -4.85%; in [3], 0.04%; in experiment [4], 0.67%; in [5], 5.11%; in [6], -0.5%. Also, the inhibition in [7] is -1.51%; in experiment [8], -3.82%; in experiment [9], -5.22%; in experiment [10], -2.68%.
As to `N#Cc1cccc(Nc2nccc(-c3cnn4ncccc34)n2)c1`, the inhibition in experiment [1] was determined as 88.1%; in experiment [2], 82.9%; in experiment [3] it was 89.3%; in [4] it was 79.9%; in [5], 88.1%; in [6], 10.4%. Moreover, the inhibition in experiment [7] came out at 44.3%; in experiment [8] it was 15.6%; in experiment [9], 59.4%; in experiment [10] it was 8.27%.
Regarding `CN(C)CCCn1c(-c2nonc2N)nc2cnccc21`, the inhibition in [1] was 12.3%; in experiment [2] it was 1.03%; in [3], -0.49%; in [4], 0.39%; in experiment [5], 0.4%; in [6], 5.36%. Further, the inhibition in experiment [7] was determined as 4.57%; in [8], 2.21%; in experiment [9], 4.9%; in experiment [10] it was 2.32%.
`COc1ccc2ncnc(Nc3ccc(OCc4ccccc4)cc3)c2c1`: the inhibition in experiment [1] turned out to be 0.7%; in experiment [2] it was 0.26%; in experiment [3], 3.41%; in [4] it was 0.67%; in experiment [5] it was 1.18%; in experiment [6], 3.85%. In addition, the inhibition was 2.97% in [7], 2.37% in experiment [8], 2.37% in experiment [9] and 4.06% in experiment [10].
Take `Nc1nccc(-c2c(-c3ccc(F)cc3)nn3cc(C(F)(F)F)ccc23)n1`: the inhibition was -1.01% in experiment [1]; -6.6% in [2]; -1.23% in experiment [3]; -0.17% in experiment [4]; 0.63% in experiment [5]; 2.4% in [6]. Moreover, the inhibition in experiment [7] is 4.47%; in experiment [8] it was -0.05%; in experiment [9], 0.2%; in [10], 3.72%.
Consider `CCn1c(-c2nonc2N)nc2ccc(F)cc21`, for which the inhibition in [1] worked out at 3.37%; in experiment [2], 2.6%; in experiment [3] it was 2.13%; in [4], 2.47%; in [5], 3.5%; in [6], 5.8%. For the same compound, the inhibition in [7] was 7.99%; in [8] it was 6.8%; in experiment [9], 8.85%; in [10], 6.33%.
As for `Cc1cc(Cl)cc2c1NC(=O)C2=NNc1ccc(S(N)(=O)=O)cc1`, the inhibition in experiment [1] was 5.76%; in experiment [2], 1.47%; in experiment [3], 1.67%; in [4] it was 0.61%; in experiment [5] it was 2.42%; in experiment [6] it was -0.14%. The inhibition turned out to be 2.41% in [7], 4.09% in [8], 2.74% in experiment [9] and 2.98% in [10].
`O=C(Nc1ccc(Oc2ccc3[nH]c(NC(=O)c4ccco4)nc3c2)cc1)Nc1cc(C(F)(F)F)ccc1F`: the inhibition is 1.83% in [1]; -4.45% in experiment [2]; -2.14% in experiment [3]; 13.6% in [4]; 66.3% in [5]; 0.08% in [6]. Besides, the inhibition in [7] came to 2.67%; in experiment [8], 0.81%; in [9], 0.8%; in experiment [10], 1.59%.
`N#Cc1c(NC(=O)c2ccccc2F)sc2c1CCCC2`: the inhibition in experiment [1] is -0.09%; in experiment [2] it was -4.32%; in [3], -0.26%; in [4], -0.44%; in experiment [5] it was 1.41%; in experiment [6], -2.15%. The inhibition is 2.33% in experiment [7], -0.94% in experiment [8], -1.13% in experiment [9] and -1.39% in experiment [10].
For `NS(=O)(=O)c1ccc(N/N=C2\C(=O)Nc3ccc(Cl)cc32)cc1`, the inhibition came to 54.1% in [1]; 2.46% in experiment [2]; 10.2% in experiment [3]; 2.99% in experiment [4]; 7.64% in [5]; 3.27% in experiment [6]. The inhibition in experiment [7] turned out to be 4.35%; in experiment [8] it was 6.29%; in [9], 4.79%; in experiment [10], 4.87%.
Turning to `CN(c1ccc(NC(=O)Nc2ccc(OC(F)(F)F)cc2)cc1)c1ccnc(Nc2cccc(S(N)(=O)=O)c2)n1`, the inhibition was found to be 13.6% in experiment [1]; 1.06% in experiment [2]; 34% in [3]; 62.4% in [4]; 83.6% in [5]; 1.46% in [6]. In addition, the inhibition in experiment [7] turned out to be 3.15%; in experiment [8], 4.33%; in experiment [9] it was 3.93%; in experiment [10] it was 2.67%.
`Cc1cc(-c2ccccn2)cc(C)c1/C=C/c1cncc(-c2nn[nH]n2)c1`: the inhibition was determined as 13.7% in experiment [1]; 1.03% in [2]; 5.14% in [3]; 1.94% in [4]; 7.19% in [5]; 5.13% in [6]. The inhibition in experiment [7] was 9.24%; in experiment [8], 4.92%; in [9] it was 7.24%; in experiment [10], 5.71%.
As to `FC(F)(F)c1ccc(-c2nn3ncccc3c2-c2ccnc(Nc3ccc4c(c3)OCCO4)n2)cc1`, the inhibition in [1] came to 9.99%; in experiment [2], 9.14%; in [3], 7.72%; in experiment [4], 9.55%; in experiment [5], 11.2%; in experiment [6], 3%. In addition, the inhibition in [7] is 32.6%; in experiment [8] it was 1.76%; in experiment [9], -1.13%; in experiment [10], 3.25%.
As for `Cc1nc(-c2ccccc2)n2nc(NCCCN3CCOCC3)ncc12`, the inhibition in [1] amounted to 18.5%; in experiment [2] it was 0.72%; in experiment [3] it was 13.3%; in [4], 1.88%; in experiment [5], 14.4%; in [6] it was 1.8%. The inhibition in [7] was 5.36%; in experiment [8], 3.31%; in [9] it was 6.13%; in [10], 4.27%.
Take `COC(=O)c1cncc(/C=C/c2c(C)cc(O)cc2C)c1`: the inhibition in experiment [1] was 12.9%; in experiment [2] it was 5.96%; in experiment [3] it was 7.63%; in experiment [4] it was 2.51%; in [5] it was 6.29%; in [6], -0.35%. The inhibition amounted to 2.18% in experiment [7], 4.28% in [8], 4.13% in experiment [9] and 3.96% in experiment [10].
Take `ON=C1CCc2cc(-c3nc(C4CCNCC4)[nH]c3-c3ccncc3)ccc21`: the inhibition in experiment [1] was 4.56%; in [2], -5.24%; in [3], 0.65%; in experiment [4], -1.3%; in experiment [5] it was 2.78%; in [6], 2.05%. Further, the inhibition in [7] was 3.06%; in [8], -1.76%; in experiment [9] it was 1.85%; in experiment [10], 1.87%.
For `Cc1ccc(NC(=O)CC2CC2)cc1-c1ccc(C(=O)NCC2CC2)cc1`, the inhibition was 3.08% in experiment [1]; -0.11% in experiment [2]; 1.56% in [3]; 2.64% in [4]; 4.19% in [5]; 3.4% in experiment [6]. The inhibition in experiment [7] is 3.8%; in experiment [8], 2.01%; in experiment [9], 3.96%; in [10], 5.26%.

The values above are taken from ChEMBL document CHEMBL1961873, “Compounds: GSK PKIS; Assays: Nanosyn kinase panel” (2012).
